Assay results from PubChem BioAssay (Tox21).
Records with an inconclusive call do not appear. Active and inactive are the calls of the source. Unless noted, calls come from the whole dose curve; as a rule, active = well fitted curve in the direction sought with a large enough effect in the repeat runs; inconclusive = weak or mixed curves; inactive = no such curve, though single readings can be large; an effect the other way counts as inactive or inconclusive.

Key:
[1] = qHTS assay to identify small molecule antagonists of the vitamin D receptor (VDR) signaling pathway - cell viability counter screen (AID 743225); note: % is set by controls: 0 for no effect and ±100 for the full control effect; nearly all actives have a fitted effect of over 50% in size
Procedure, shortened: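 Parallel cytotoxicity test: VDR-UAS-bla HEK 293T, 3 nM (final) 1-alpha,25-dihydroxyvitamin D3 with test compound, 16 h, 37C. Endpoint is CellTiter-Glo luminescence in the same wells.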

[2] = qHTS assay to identify small molecule agonists of the NFkB signaling pathway - cell viability counter screen (AID 1159515; calls by dose curve; note: series mostly up to about 61 µM; % is set by controls: 0 for no effect and ±100 for the full control effect; nearly all actives have a fitted effect of over 55% in size)
Procedure, shortened: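 Viability in NFkB-bla ME-180 cells was measured by CellTiter-Glo luminescence, 30 min room temperature, in wells already treated 5 hr with compounds and read for reporter FRET.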

[3] = qHTS assay to identify small molecule agonists of the endoplasmic reticulum stress response signaling pathway (AID 1159516; active = well fitted activation curve with a large enough effect in the signal ratio in the repeat runs, not every such curve was filed as active; the % refers to the signal ratio; note: % is set by controls: 0 for no effect and ±100 for the full control effect)
Procedure, shortened: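 ER stress element reporter (bla) in HeLa. 1,500 cells/well, overnight attachment; 5 hr compound; 2 hr RT substrate; dual-emission fluorescence.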

[4] = qHTS assay to identify small molecule agonists of the endoplasmic reticulum stress response signaling pathway - cell viability counter screen (AID 1159517; calls by dose curve;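 note: HeLa cells carrying an ER stress response element beta-lactamase reporter; series mostly up to about 61 µM; % is set by controls: 0 for no effect and ±100 for the full control effect; nearly all actives have a fitted effect of over 50% in size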)
Procedure, shortened: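 ESRE-bla HeLa cells, 1,500 per well, seeded overnight then treated with compounds for 5 hr at 37 C. After the beta-lactamase read, viability in the same wells is measured by CellTiter-Glo luminescence after 30 min at room temperature.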

[5] = qHTS assay to identify small molecule antagonists of the retinoid-related orphan receptor gamma (ROR-gamma) signaling pathway - cell viability counter screen (AID 1159520); note: % is set by controls: 0 for no effect and ±100 for the full control effect; nearly all actives have a fitted effect of over 50% in size
Procedure, shortened: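 Tet-on ROR gamma CHO cells were given compounds for 2 hr, then doxycycline hyclate at 1 uM final, and incubated 16 hr at 37 C. Viability was measured as ATP content by CellTiter-Glo luminescence.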

[6] = target: Nuclear receptor ROR-gamma (Homo sapiens) (UniProt P51449); experiment: qHTS assay to identify small molecule antagonists of the retinoid-related orphan receptor gamma (ROR-gamma) signaling pathway (AID 1159521;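 note: CHO cells with doxycycline inducible ROR-gamma driving an RORE luciferase reporter; top concentration of the series differs between compounds; % is set by controls: 0 for no effect and ±100 for the full control effect; nearly all actives have a fitted effect of over 50% in size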)
Procedure, shortened: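 Decreased RORE-driven luciferase luminescence indicates antagonism. Tet-on RORγ CHO cells received compound, then 1 uM final doxycycline 2 h later; signal read after 16 h incubation.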

[7] = qHTS assay to identify small molecule agonists of the AP-1 signaling pathway - cell viability counter screen (AID 1159525; calls by dose curve; note: nearly all actives have a fitted effect of over 55% in size)
Procedure, shortened: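 AP-1-bla ME-180 cells in Opti-MEM with 0.5% dialyzed FBS, compound exposure 5 h at 37 C in 15-point titration. Viability read in the same wells as ATP content by CellTiter-Glo luminescence, normalised to tetra-n-octylammonium bromide and DMSO controls.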

[8] = qHTS assay to identify small molecule agonists of the AP-1 signaling pathway (AID 1159526; calls by dose curve; note: % is set by controls: 0 for no effect and ±100 for the full control effect)
[9] = target: Retinoic acid receptor RXR-alpha (Homo sapiens) (UniProt P19793); experiment: qHTS assay to identify small molecule agonists of the RXR signaling pathway (AID 1159527; calls by dose curve; note: % is set by controls: 0 for no effect and ±100 for the full control effect; nearly all actives have a fitted effect of over 35% in size)
Sequence of Retinoic acid receptor RXR-alpha (Homo sapiens) (P19793 whole entry, looked up): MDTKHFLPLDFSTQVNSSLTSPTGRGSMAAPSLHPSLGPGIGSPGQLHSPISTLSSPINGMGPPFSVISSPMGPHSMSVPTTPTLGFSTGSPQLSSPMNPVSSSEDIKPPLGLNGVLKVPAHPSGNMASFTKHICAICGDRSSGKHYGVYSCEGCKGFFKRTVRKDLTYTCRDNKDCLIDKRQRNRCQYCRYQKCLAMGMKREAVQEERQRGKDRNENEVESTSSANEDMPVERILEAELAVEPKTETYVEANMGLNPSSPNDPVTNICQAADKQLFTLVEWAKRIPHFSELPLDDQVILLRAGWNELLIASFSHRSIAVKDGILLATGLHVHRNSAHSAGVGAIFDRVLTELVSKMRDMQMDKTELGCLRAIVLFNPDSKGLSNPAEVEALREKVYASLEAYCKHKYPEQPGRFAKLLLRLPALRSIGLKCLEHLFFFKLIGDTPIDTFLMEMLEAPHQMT
Procedure, shortened: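 16 hr incubation of compound-treated RXR-alpha-UAS-bla HEK 293T cells (2% charcoal-stripped FBS, 37 C) preceded a 2 hr room-temperature LiveBLAzer FRET substrate step and blue/green fluorescence measurement.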

[10] = qHTS assay to identify small molecule agonists of the RXR signaling pathway - cell viability counter screen (AID 1159529)
Procedure, shortened: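 In this parallel viability measure, GeneBLAzer RXR-alpha HEK 293T cells (2% charcoal-stripped FBS) were given a 5 hr preincubation, treated with compounds 16 hr at 37 C, and read by CellTiter-Glo luminescence.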

[11] = qHTS assay to identify small molecule antagonists of the retinoid acid receptor (RAR) signaling pathway - cell viability counter screen (AID 1159551); note: % is set by controls: 0 for no effect and ±100 for the full control effect; nearly all actives have a fitted effect of over 35% in size
Procedure, shortened: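 Following overnight attachment, C3RL4 reporter cells received DMSO-dissolved compounds and then retinol (1 uM final). Six hours later at 37 C, ATP content was measured by CellTiter-Glo luminescence.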

[12] = qHTS assay to identify small molecule antagonists of the retinoic acid receptor (RAR) signaling pathway (AID 1159552)
Procedure, shortened: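 C3RL4 RARE-luc cells, overnight plating; retinol 1 uM final added right after compound; 6 hr 37 C; luciferase read at 30 min RT.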

[13] = qHTS assay to identify small molecule agonists of the retinoic acid receptor (RAR) signaling pathway (AID 1159553); note: % is set by controls: 0 for no effect and ±100 for the full control effect
Procedure, shortened: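 Cell line C3RL4, RARE luciferase reporter. Treatment: compounds in DMSO, 6 hr, 37 C, 5% CO2, after overnight plating. Detection: luminescence, 30 min RT after reagent.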

[14] = qHTS assay to identify small molecule antagonists of the estrogen related receptor (ERR) signaling pathway from Tox21 library - cell viability counter screen (AID 1224834); note: % is set by controls: 0 for no effect and ±100 for the full control effect; nearly all actives have a fitted effect of over 30% in size
Procedure, shortened: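 Viability readout (CellTiter-Fluor fluorescence, 30 min at 37 C) multiplexed with the ERR assay; cells treated 17.5 h at 37 C with compounds delivered in DMSO.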

[15] = target: Luciferin 4-monooxygenase (Photinus pyralis) (UniProt P08659); experiment: qHTS assay to identify small molecule inhibitors of firefly luciferase (AID 1224835); note: nearly all actives have a fitted effect of over 25% in size; note: potency is the fitted concentration of half-maximal effect; for activity change, negative = inhibition: series mostly up to about 120 µM; % is set by controls: 0 for no effect and ±100 for the full control effect
Sequence of Luciferin 4-monooxygenase (Photinus pyralis) (P08659 whole entry, looked up): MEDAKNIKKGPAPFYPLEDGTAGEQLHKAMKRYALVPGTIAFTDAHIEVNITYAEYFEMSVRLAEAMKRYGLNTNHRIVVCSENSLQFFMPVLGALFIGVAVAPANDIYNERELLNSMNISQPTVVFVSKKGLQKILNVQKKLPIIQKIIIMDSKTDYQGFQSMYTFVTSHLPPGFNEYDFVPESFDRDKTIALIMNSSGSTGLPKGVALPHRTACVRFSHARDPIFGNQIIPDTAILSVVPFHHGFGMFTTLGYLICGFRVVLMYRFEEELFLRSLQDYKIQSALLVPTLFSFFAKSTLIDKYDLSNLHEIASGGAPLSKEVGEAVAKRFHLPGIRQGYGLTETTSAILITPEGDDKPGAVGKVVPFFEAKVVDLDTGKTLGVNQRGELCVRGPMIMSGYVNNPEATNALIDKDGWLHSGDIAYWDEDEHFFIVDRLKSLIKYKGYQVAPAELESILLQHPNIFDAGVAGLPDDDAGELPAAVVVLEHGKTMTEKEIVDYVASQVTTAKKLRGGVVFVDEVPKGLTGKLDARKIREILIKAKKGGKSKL
Procedure, shortened: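 Biochemical qHTS: compounds run as interplate titrations against purified firefly enzyme, with D-luciferin and ATP each at its KM concentration. Light output recorded by CCD imaging.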

[16] = qHTS assay to identify small molecule agonists of the constitutive androstane receptor (CAR) signaling pathway - cell viability counter screen (AID 1224836); note: series mostly up to about 92 µM; % is set by controls: 0 for no effect and ±100 for the full control effect; nearly all actives have a fitted effect of over 45% in size
Procedure, shortened: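 Using CellTiter-Fluor, viability of HepG2 cells harbouring hCAR and CYP2B6-2.2kb was measured following 23 h incubation with a 15-concentration compound series plus PK11195 (0.75 uM final).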

[17] = qHTS assay to identify small molecule antagonists of the constitutive androstane receptor (CAR) signaling pathway - cell viability counter screen (AID 1224837); note: series mostly up to about 92 µM; % is set by controls: 0 for no effect and ±100 for the full control effect; nearly all actives have a fitted effect of over 45% in size
Procedure, shortened: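 Fluorescence from CellTiter-Fluor served as the viability signal. Human hepatoma HepG2 cells stably bearing hCAR and CYP2B6-2.2kb received compound plus CITCO (50 nM final) for 23 hr.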

[18] = target: Nuclear receptor subfamily 1 group I member 3 (Homo sapiens) (UniProt Q14994); experiment: qHTS assay to identify small molecule antagonists of the constitutive androstane receptor (CAR) signaling pathway (AID 1224838);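 note: HepG2 cells stably expressing hCAR with CYP2B6 luciferase reporter stimulated by CITCO; % is set by controls: 0 for no effect and ±100 for the full control effect; nearly all actives have a fitted effect of over 40% in size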
Sequence of Nuclear receptor subfamily 1 group I member 3 (Homo sapiens) (Q14994 whole entry, looked up): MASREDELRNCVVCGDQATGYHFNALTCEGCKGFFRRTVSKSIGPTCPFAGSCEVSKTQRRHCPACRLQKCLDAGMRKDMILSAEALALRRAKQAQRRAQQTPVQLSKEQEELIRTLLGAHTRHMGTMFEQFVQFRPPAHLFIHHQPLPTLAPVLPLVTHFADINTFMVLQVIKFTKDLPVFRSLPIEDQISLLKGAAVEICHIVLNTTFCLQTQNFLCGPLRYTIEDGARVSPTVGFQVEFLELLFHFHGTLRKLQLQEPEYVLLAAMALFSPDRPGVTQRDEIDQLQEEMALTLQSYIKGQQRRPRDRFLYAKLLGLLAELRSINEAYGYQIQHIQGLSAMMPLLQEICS
Procedure, shortened: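 Quantitative HTS in double-stable HepG2-CYP2B6-hCAR cells. After 4 h plating, cells get compound (15 concentrations) and CITCO at 50 nM final, incubate 24 h at 37 C, then ONE-Glo luminescence is read.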

[19] = target: Nuclear receptor subfamily 1 group I member 3 (Homo sapiens) (UniProt Q14994); experiment: qHTS assay to identify small molecule agonists of the constitutive androstane receptor (CAR) signaling pathway (AID 1224839);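 note: HepG2 cells stably carrying human CAR and a CYP2B6 luciferase reporter; series mostly up to about 92 µM; % is set by controls: 0 for no effect and ±100 for the full control effect; nearly all actives have a fitted effect of over 15% in size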
Procedure, shortened: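 Double-stable HepG2 cells (hCAR, CYP2B6-2.2kb) seeded 4 h before compound addition. Exposure 24 h with 0.75 uM PK11195 final. Luciferase detected by ONE-Glo.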

[20] = qHTS assay to identify small molecule antagonists of the estrogen related receptor signaling pathway with the pleiotropic PPARgamma coactivator (PGC) from Tox21 10K library - cell viability counter screen (AID 1224840; active = well fitted cell-killing curve with a large enough effect in the repeat runs, not every such curve was filed as active; note: % is set by controls: 0 for no effect and ±100 for the full control effect; nearly all actives have a fitted effect of over 40% in size)
Procedure, shortened: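 Compounds in DMSO, alongside positive and negative controls, were pinned onto PGC/ERR cells (2,000 per well). Exposure lasted 17.5 hours at 37 C, followed by a 30-minute CellTiter-Fluor incubation and fluorescence reading.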

Cc1ccccc1OCC(=O)O
inactive: outcome [1] | outcome [2] | Potency [3] | outcome [4] | outcome [5] | outcome [6] | outcome [7] | Potency [8] | Potency [9] | Potency [10] | outcome [11] | outcome [12] | Potency [13] | outcome [14] | Potency [15] | outcome [16] | outcome [17] | outcome [18] | Potency [19] | outcome [20]

N#CC1(N)CCCCC1
inactive: outcome [1] | outcome [2] | Potency [3] | outcome [4] | outcome [5] | outcome [6] | outcome [7] | Potency [8] | Potency [9] | Potency [10] | outcome [11] | outcome [12] | Potency [13] | outcome [14] | Potency [15] | outcome [16] | outcome [17] | outcome [18] | Potency [19] | outcome [20]

CC/C=C/CCCCCCCCCCOC(C)=O
inactive: outcome [1] | outcome [2] | Potency [3] | outcome [4] | outcome [5] | outcome [6] | outcome [7] | Potency [8] | Potency [9] | Potency [10] | outcome [11] | outcome [12] | Potency [13] | outcome [14] | Potency [15] | outcome [16] | outcome [17] | outcome [18] | Potency [19] | outcome [20]

CCCCCCCCS(=O)(=O)O
inactive: outcome [1] | outcome [2] | Potency [3] | outcome [4] | outcome [5] | outcome [6] | outcome [7] | Potency [8] | Potency [9] | Potency [10] | outcome [11] | outcome [12] | Potency [13] | outcome [14] | Potency [15] | outcome [16] | outcome [17] | outcome [18] | Potency [19] | outcome [20]

CCOC(=O)CC
inactive: outcome [2] | Potency [3] | outcome [4] | outcome [5] | outcome [6] | outcome [7] | Potency [8] | Potency [9] | Potency [10] | outcome [11] | outcome [12] | Potency [13] | outcome [14] | Potency [15] | outcome [16] | outcome [17] | outcome [18] | Potency [19] | outcome [20]

CC(C)=CCC/C(C)=C\C#N
inactive: outcome [1] | outcome [2] | Potency [3] | outcome [4] | outcome [5] | outcome [6] | outcome [7] | Potency [8] | Potency [9] | Potency [10] | outcome [11] | outcome [12] | Potency [13] | outcome [14] | Potency [15] | outcome [16] | outcome [17] | outcome [18] | Potency [19] | outcome [20]

O=S(=O)(O)c1ccc(Cl)cc1
inactive: outcome [1] | outcome [2] | Potency [3] | outcome [4] | outcome [5] | outcome [6] | outcome [7] | Potency [8] | Potency [9] | Potency [10] | outcome [11] | outcome [12] | Potency [13] | outcome [14] | Potency [15] | outcome [16] | outcome [17] | outcome [18] | Potency [19] | outcome [20]

COc1cc(OC)cc(OC)c1
inactive: outcome [1] | outcome [2] | Potency [3] | outcome [4] | outcome [5] | outcome [6] | outcome [7] | Potency [8] | Potency [9] | Potency [10] | outcome [11] | outcome [12] | Potency [13] | outcome [14] | Potency [15] | outcome [16] | outcome [17] | outcome [18] | Potency [19] | outcome [20]

CC(=O)Oc1ccc(C(C)=O)cc1
inactive: outcome [2] | Potency [3] | outcome [4] | outcome [5] | outcome [6] | outcome [7] | Potency [8] | Potency [9] | Potency [10] | outcome [11] | outcome [12] | Potency [13] | outcome [14] | Potency [15] | outcome [16] | outcome [17] | outcome [18] | Potency [19] | outcome [20]

COc1cc2nc(N3CCN(C(=O)C4CCCO4)CC3)nc(N)c2cc1OC (stereo unspecified)
inactive: outcome [2] | Potency [3] | outcome [4] | outcome [5] | outcome [6] | outcome [7] | Potency [8] | Potency [9] | Potency [10] | outcome [11] | outcome [12] | Potency [13] | outcome [14] | outcome [16] | outcome [17] | outcome [18] | Potency [19] | outcome [20]
active: Potency [15] 17.4 µM

O=c1c(O)c(O)c1=O
inactive: outcome [2] | Potency [3] | outcome [4] | outcome [5] | outcome [6] | outcome [7] | Potency [8] | Potency [9] | Potency [10] | outcome [11] | outcome [12] | Potency [13] | outcome [14] | Potency [15] | outcome [16] | outcome [17] | outcome [18] | Potency [19] | outcome [20]

CCN(CC)CC
inactive: outcome [1] | outcome [2] | Potency [3] | outcome [4] | outcome [5] | outcome [6] | outcome [7] | Potency [8] | Potency [9] | Potency [10] | outcome [11] | outcome [12] | Potency [13] | outcome [14] | Potency [15] | outcome [16] | outcome [17] | outcome [18] | Potency [19] | outcome [20]

C=CCCCCCCCCCCCCCC
inactive: outcome [1] | outcome [2] | Potency [3] | outcome [4] | activity, negative = cytotoxicity [5] 0.624% [at 19 µM] | activity change, negative = inhibition [6] -3.67% [at 19 µM] | viability change, negative = cytotoxic [7] 0.684% [at 15.8 µM] | activation [8] -3.84% [at 15.8 µM] | activation [9] -0.752% [at 15.8 µM] | activity change, negative = cytotoxicity [10] -3.45% [at 15.8 µM] | activity change, negative = cytotoxicity [11] 0.725% [at 19 µM] | activity, negative = inhibition [12] -7.34% [at 19 µM] | Potency [13] | viability change, negative = cytotoxic [14] 3.18% [at 19 µM] | activity change, negative = inhibition [15] 0.285% [at 23.6 µM] | viability change, negative = cytotoxic [16] 7.15% [at 19 µM] | activity change, negative = cytotoxicity [17] -0.461% [at 19 µM] | activity, negative = inhibition [18] 6.03% [at 19 µM] | activation [19] -0.195% [at 19 µM] | viability change, negative = cytotoxic [20] 2.94% [at 19 µM]

CC(C)(O)CCCC1=CCC(C=O)CC1 (stereo unspecified)
inactive: outcome [1] | outcome [2] | Potency [3] | outcome [4] | outcome [5] | outcome [6] | outcome [7] | Potency [8] | Potency [9] | Potency [10] | outcome [11] | outcome [12] | Potency [13] | outcome [14] | Potency [15] | outcome [16] | outcome [17] | outcome [18] | Potency [19] | outcome [20]
